# Assay results published in PMC4336329 (PLoS ONE, 2015).
# About 2,200 (0.71%) of roughly 310,000 compounds showed an effect of 50% or more. The effect is printed as a negative number. The sample holds strong results, similar compounds and a random draw of the others, so the mix is not that of the screen.
# Target: human ether-à-go-go-related gene (hERG) potassium channel (human, UniProt Q12809)
# Test: primary screen, population patch clamp on CHO cells stably expressing hERG; higher = less effect of the substance
# human ether-à-go-go-related gene (hERG) potassium channel, sequence (Q12809 whole entry, looked up): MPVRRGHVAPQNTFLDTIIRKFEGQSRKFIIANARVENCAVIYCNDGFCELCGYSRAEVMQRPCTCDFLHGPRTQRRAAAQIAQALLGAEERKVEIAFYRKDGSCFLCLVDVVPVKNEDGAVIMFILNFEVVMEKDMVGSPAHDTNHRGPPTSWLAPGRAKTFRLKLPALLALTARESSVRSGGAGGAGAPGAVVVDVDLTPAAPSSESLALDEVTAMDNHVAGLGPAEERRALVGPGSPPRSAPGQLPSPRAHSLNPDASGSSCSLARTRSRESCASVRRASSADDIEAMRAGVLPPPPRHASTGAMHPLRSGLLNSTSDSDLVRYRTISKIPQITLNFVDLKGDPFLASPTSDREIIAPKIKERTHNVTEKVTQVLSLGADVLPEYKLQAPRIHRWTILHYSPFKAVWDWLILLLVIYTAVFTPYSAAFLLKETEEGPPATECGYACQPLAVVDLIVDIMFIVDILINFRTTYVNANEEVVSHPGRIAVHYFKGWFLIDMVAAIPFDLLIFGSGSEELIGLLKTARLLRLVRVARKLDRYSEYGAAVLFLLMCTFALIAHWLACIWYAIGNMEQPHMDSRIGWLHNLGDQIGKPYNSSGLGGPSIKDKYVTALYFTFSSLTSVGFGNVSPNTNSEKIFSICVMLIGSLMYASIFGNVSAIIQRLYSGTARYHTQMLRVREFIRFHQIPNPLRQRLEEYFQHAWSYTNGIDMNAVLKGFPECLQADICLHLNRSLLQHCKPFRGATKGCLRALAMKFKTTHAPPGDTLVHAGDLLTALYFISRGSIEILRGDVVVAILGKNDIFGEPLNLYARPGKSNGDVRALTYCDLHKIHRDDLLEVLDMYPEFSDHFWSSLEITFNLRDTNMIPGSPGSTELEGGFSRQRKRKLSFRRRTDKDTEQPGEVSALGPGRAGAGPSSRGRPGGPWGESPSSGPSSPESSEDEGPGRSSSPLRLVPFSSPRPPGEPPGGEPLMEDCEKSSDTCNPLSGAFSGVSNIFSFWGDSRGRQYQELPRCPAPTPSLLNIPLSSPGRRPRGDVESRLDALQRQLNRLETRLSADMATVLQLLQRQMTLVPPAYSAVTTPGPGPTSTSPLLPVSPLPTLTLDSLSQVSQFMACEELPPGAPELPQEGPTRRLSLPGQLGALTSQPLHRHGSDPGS
row,Structure (SMILES),"hERG current change (%, negative = inhibition) at 1uM"
1,COc1ccc(-c2[nH]ncc2CN2CCC(c3ccncc3)CC2)cc1F,-51.4%
2,CC1(C)Cc2c(cnn2-c2ccccc2)C(NC(=O)c2ccc[n+]([O-])c2)C1 (centres unmarked),8.68%
3,CN(C)CCCNC(=O)/C(=C\C=C\c1ccccc1)NC(=O)c1ccc([N+](=O)[O-])cc1,-42%
4,CN(C/C=C/c1ccccc1[N+](=O)[O-])Cc1ccccc1,-8.37%
5,COc1cc(/C=N/Nc2nn3cnnc3c3ccccc23)ccc1O,20.3%
6,COCCN(CC1CCCN(C2Cc3ccccc3C2)C1)C(=O)CCC(N)=O (centres unmarked),-70.8%
7,O=C(c1ccco1)N1CCN(c2nc3ccsc3c(=O)s2)CC1,-74.5%
8,Cc1c(CN(C)C)c2c(n1Cc1ccccc1)C(=O)c1ccc(Br)cc1-2.Cl,-16.4%
9,Cc1nnc(C)c2c(C)n(C(c3ccccc3)c3ccccc3)c(C)c12,-65.7%
10,Cc1ccc(S(=O)(=O)N2CCCC(C(=O)NNCC(=O)Nc3cc(F)ccc3F)C2)cc1 (centres unmarked),-0.56%
11,Cc1ccc(N2C(=O)CC(N3CCN(c4ccccn4)CC3)C2=O)cc1 (centres unmarked),-8.68%
12,Cc1ccc(C(=O)NC2CCCN(c3ccc(C(F)(F)F)cn3)C2)cn1 (centres unmarked),2.48%
13,O=C(O)CC(NC(=O)C12CC3CC(CC(C3)C1)C2)c1cc([N+](=O)[O-])ccc1Cl (centres unmarked),2.33%
14,CC1(C)Cc2c(cnn2-c2ccccc2)C(NC(=O)c2ccoc2)C1 (centres unmarked),-91.7%
15,CS(=O)(=O)N(Cc1cccc(CN(C(C(=O)O)c2ccccc2)S(C)(=O)=O)c1)C(C(=O)O)c1ccccc1 (centres unmarked),16.9%
16,CC(C)n1c(N2CCN(C(=O)c3cccs3)CC2)nc2ccccc21,-26.9%
17,CS(=O)(=O)Nc1ccc(C2=NN(C(=O)c3ccco3)C(c3cccc(F)c3)C2)cc1 (centres unmarked),-85.9%
18,N#Cc1ccc(CSc2nnc(-c3cccnc3)n2-c2ccccc2)cc1,-26.5%
19,COc1ccc(CN2CCNC(=O)C2CC(=O)NCCc2nc(C)c3c(n2)CCC3)cc1C (centres unmarked),32.9%

row,Structure (SMILES),"hERG current change (%, negative = inhibition) at 1uM"
1,CC12CCC(C(=Nc3ccc(N=C4C(=O)C5(C)CCC4C5(C)C)cc3)C1=O)C2(C)C,8.42%
2,COc1cc(C(C)=O)ccc1OCCN1CCC(Cc2ccccc2)CC1.O=C(O)C(=O)O,-93.3%
3,COc1ccc(Cc2n[nH]c(=S)n2NC(=O)Nc2ccc(Cl)c(Cl)c2)cc1,10.2%
4,CCOc1ccc(-n2c(SCC(N)=O)nnc2-c2cccnc2)cc1,-3.26%
5,COc1ccc(-c2[nH]ncc2CN2CCC(OCc3cccnc3)CC2)c(F)c1,-10.6%
6,COc1cc(SC#N)ccc1N=Cc1c(C)[nH]n(-c2cccc3ccccc23)c1=O,13.4%
7,CC(Oc1ccccc1)C(=O)NC1CCN(Cc2ccccc2)CC1 (centres unmarked),-5.84%
8,COc1ccc(NC(=S)N(CCCN2CCOCC2)C(C)c2cc3ccccc3o2)cc1 (centres unmarked),-63.1%
9,CCCCc1cc2c(s1)CCCC/C2=N/O,2.41%
10,CCCCCCCOC(=O)c1nc(Cl)c(Cl)c(N)c1Cl,0.504%
11,COc1cccc(C(=O)C2CCCN(Cc3ccc(OC)c(Cn4cncn4)c3)C2)c1 (centres unmarked),-20.2%
12,O=c1ccc(-c2nc3cc(Cl)ccc3n2Cc2ccccc2)c[nH]1,-45%
13,O=C(Nc1cccc(Cl)c1N1CCCC1)c1ccc(Br)o1,-5.81%
14,COc1ccc(S(=O)(=O)N2CCN(C(=O)CN3C(=O)NC(C)(C)C3=O)CC2)cc1,14%
15,Cc1nc(-c2nnc(SCC(=O)Nc3cc(Cl)cc(Cl)c3)n2C)cs1,10.6%
16,CC(C)Cc1cc(C(=O)O)n[nH]1,5.43%
17,C=CCNC(=S)N1CCN(c2ccc([N+](=O)[O-])cc2)CC1,-52.1%
18,CC1CCCCN1C(=O)c1ccc(COc2ccc([N+](=O)[O-])cc2)o1 (centres unmarked),-18.9%
19,CCC(C)NCCCCOc1ccc(Br)cc1.O=C(O)C(=O)O (centres unmarked),-0.232%

row,Structure (SMILES),"hERG current change (%, negative = inhibition) at 1uM"
1,COc1ccc(CN2CCOCCOCCOCCOCCOCC2)cc1,7.46%
2,COc1ccc(F)cc1CN1CCN(CC(=O)Nc2ccccc2C(=O)NC2CC2)CC1,-88.8%
3,CNC(=O)/C(=C\C=C\c1ccccc1)NC(=O)c1ccc([N+](=O)[O-])cc1,-85%
4,O=C(NCc1ccc(OC(F)(F)F)cc1)C1CC2Cn3c(nc4ccccc43)C2N1c1ccccc1 (centres unmarked),-15.8%
5,CC1(C)Cc2c(cnn2-c2ccc(F)cc2)C(NC(=O)c2cnccn2)C1 (centres unmarked),-6.77%
6,O=C(CCC1CCCCC1)NCCN1C2=NC[C@@H](Cc3ccccc3)N2C[C@H]1Cc1ccc(O)cc1,-0.771%
7,C=CCn1c(SCC(=O)NCc2ccc3c(c2)OCO3)nnc1-c1cccnc1,8.01%
8,Cc1cc(-c2ccccc2)cc(C)[n+]1Cc1ccccc1.[O-][Cl+3]([O-])([O-])[O-],6.49%
9,COc1ccccc1-n1c(-c2ccc(Cl)cc2)c[nH]c1=S,9.1%
10,O=C(NC1CCCN(Cc2ccc(Cl)cc2)C1)c1cccc(F)c1 (centres unmarked),-18.6%
11,O=C(CC1OC(=O)c2ccccc21)Nc1cccc(S(=O)(=O)N2CCCCCC2)c1 (centres unmarked),0.598%
12,CC(=O)c1ccc2c(c1)OCCOCCOc1ccc(C(C)=O)cc1OCCOCCO2,-84.8%
13,COc1ccccc1Nc1nc(N)nc(CN2CCOCC2)n1,14.7%
14,CCOc1ccc(NC(=O)CN(C)C(=O)c2c(C)noc2C)cc1OCC,9.87%
15,CC(C)[C@H](NS(=O)(=O)c1ccccc1)C(=O)OCn1nnc2ccccc2c1=O,4.31%
16,Cc1[nH]c2ccccc2c1C(=O)/C=C/c1ccccc1Cl,14.6%
17,COc1ccc(C(=O)NC2CC3CCCC(C2)N3CC(C)C)cc1 (centres unmarked),-13.5%
18,O=C(c1ccco1)N1C(=O)c2cccc3c(S(=O)(=O)N4CCCC4)ccc1c23,6.3%
